# Measured values published in PubChem BioAssay (Tox21).
# Results filed as inconclusive are left out. A call without a number means that no potency is given here. The source made the active and inactive calls. Calls follow the shape of the dose curve; as a rule, active = well fitted cell-killing curve with a large enough effect in the repeat runs; inconclusive = weak or mixed curves, or effect the other way; inactive = flat fitted curve, though single readings scatter.
# Test: qHTS assay to identify small molecule antagonists of the androgen receptor (AR) signaling pathway using the MDA cell line in the presence of 0.5 nM R1881 - cell viability counter screen (AID 1259242); also: nearly all actives have a fitted effect of over 45% in size
# Details: MDA-kb2 viability, CellTiter-Fluor protease fluorescence, 16 h; series mostly up to 92.4 µM
# Description: U.S. Tox21 Program National Center for Advancing Translational Sciences [NCATS] NIH Chemical Genomics Center [NCGC] U.S. Environmental Protection Agency [EPA] National Institutes of Environmental Health Sciences [NIEHS] National Toxicology Program [NTP] U.S. Food and Drug Administration [FDA] Tox21 Assay Overview: Androgen receptor (AR) is an important member of the nuclear receptor family. Its signaling plays a critical role in AR-dependent prostate cancer and other androgen related diseases. Considerable attention has been given in the past decades to develop methods to study and screen for the environmental chemicals that have the potential to interfere with metabolic homeostasis, reproduction, developmental and behavioral functions. Therefore AR binding assay for screening androgen antagonists can be used to identify potential endocrine disruptors. MDA-kb2 cells (from ATCC, deposited by Wilson et al.) were used to screen for AR inhibitors against Tox21 compound libraries. These cells are human breast carcinoma cells that were stably transfected with a luciferase reporter gene under control of the MMTV promoter that contains response elements for both androgen receptor (AR) and glucocorticoid receptor (GR). The current screening for identification of AR inhibitors against Tox21 libraries used lower concentration of (0.5 nM) R1881 as a stimulator. The cytotoxicity of the Tox21 compound libraries against MDA-kb2 cell line was tested by measuring live-cell protease activity using CellTiter-Fluor assay in the same wells.
# Tox21 Assay Protocol Summary: MDA-kb2 cells (cells cultured without CO2) were dispensed at 3,000 cells/well in 4 uL of culture medium into white wall/solid-bottom 1536-well plates (Corning Life Sciences, Corning, NY) using a Multidrop Combi (ThermoFisher Scientific, Waltham, MA) dispenser. After the assay plates were incubated at a 37C and 0% CO2 for 5 hr, 23 nL of compounds dissolved in DMSO, positive controls or DMSO only was transferred to the assay plate by a Pintool station (Kalypsys, San Diego, CA). The transfer of compounds was followed by the addition of 1 uL of 0.5 nM (final concentration) agonist (R1881)/culture medium using a Flying Reagent Dispenser (FRD, Aurora Discovery, San Diego, CA). The plates were incubated at 37C and 0% CO2 for 16 hr. For cytotoxicity assay, 1 uL of CellTiter-Fluor reagent (Promega Corporation, Madison, WI) was added to each well using the FRD and after 30 min incubation at 37C and 0% CO2, The fluorescence intensity was measured using ViewLux plate reader (PerkinElmer, Shelton, CT).
row,SMILES,Potency
1,CCCCCC1CCCC(=O)O1 (stereo not given),inactive
2,CCC(C)N (stereo not given),inactive
3,CNCc1ccccc1,inactive
4,OC[C@@H](O)[C@H](O)[C@@H](O)[C@@H](O)CO,inactive
5,O=C(O)CCNC(=O)c1ccccc1,inactive
6,CCN(CCC#N)c1ccccc1,inactive
7,CCCCCCCC[Si](OCC)(OCC)OCC,inactive
8,N#CCCOCCOCCC#N,inactive
9,CCCCCCCCOC(C)=O,inactive
10,CCCCCCCCCOCC1CO1 (stereo not given),inactive
11,Cc1cc(C)cc([N+](=O)[O-])c1,inactive
12,O=S(=O)(O)CCO,inactive
13,CO/N=C(/C(=O)N[C@@H]1C(=O)N2C(C(=O)O)=C(Cn3nnc(C)n3)CS[C@H]12)c1csc(N)n1,inactive
14,NC(=O)NC(=O)Cc1ccccc1,inactive
15,CCC(O)C(C)(C)C (stereo not given),inactive
16,COC(/C=C(\C)CCC=C(C)C)OC,inactive
17,C=CCOc1cc(Cl)ccc1C(=O)NCCN(CC)CC,inactive
18,Oc1ccccc1Cc1ccccc1O,inactive
19,CCC(=O)OCCC(C)CCC=C(C)C (stereo not given),inactive
20,CCOC(=O)CC#N,inactive

row,SMILES,Potency
1,CNC(=O)C(c1ccccc1)c1ccccc1,inactive
2,CC(=O)/C=C/c1ccco1,inactive
3,CCC1Nc2cc(Cl)c(S(N)(=O)=O)cc2S(=O)(=O)N1 (stereo not given),inactive
4,C=C[C@@H](C)CCC=C(C)C,inactive
5,CO[Si](CCCS)(OC)OC,inactive
6,O=c1cc(O)c(Cl)c[nH]1,inactive
7,CC(CC(=O)O)CC(C)(C)C (stereo not given),inactive
8,CCCCC(CC)COC(=O)c1ccccc1 (stereo not given),inactive
9,CC(=O)OC(C)(C)Cc1ccccc1,inactive
10,C=CC(C)(O)CC/C=C(\C)CC (stereo not given),inactive
11,CC(C)c1ccccc1O,inactive
12,CCC(C)(CCC(C)C)C(=O)[O-].CCC(C)(CCC(C)C)C(=O)[O-].[Zn+2] (stereo not given),inactive
13,Nc1ccnc(=O)[nH]1,inactive
14,CCCCC(CC)CNC(=O)CC(C)OC(=O)CCC(=O)O (stereo not given),inactive
15,Cc1cccc(NC(=S)N(C)C)c1,inactive
16,C=C(C)C(=O)OC,inactive
17,C1=CCC(c2ccccc2)CC1 (stereo not given),inactive
18,CC(C)(c1ccc(Oc2ccc3c(c2)C(=O)OC3=O)cc1)c1ccc(Oc2ccc3c(c2)C(=O)OC3=O)cc1,inactive
19,CCNC(=O)/C=C/c1cccc(Br)c1,inactive
20,C=CCOC(=O)c1ccc(C(=O)OCC=C)c(C(=O)OCC=C)c1,inactive
